Rows were chosen to be rich in hits. Some 7.5% of all compounds tested hit in one or more screens of this group.
ELG1 DNA repair – qHTS screen for small molecules that inhibit ELG1-dependent DNA repair in human embryonic kidney (HEK293T) cells expressing luciferase-tagged ELG1. HEK293T ELG1-luciferase reporter, luminescence, 16 h; DNA damage induced by 5-fluorouridine. Potency, µM (doses to about 46.1 µM), without a hit: top-dose activity change, negative = inhibition, actives largely listed as inhibitors. hit rate 2.3% among 330,000. AID 504467, 2011; also: potency is read from the fitted curve at half-maximal effect; nearly all actives have a fitted effect of over 55% in size
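Luminescence from the luciferase reporter, measured 30 min after ONE-Glo reagent at room temperature, was the read-out. Beforehand, 2,000 cells per well were exposed for 16 hr at 37 °C to 5-fluorouridine together with compound or vehicle.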
RORg inh – qHTS for inhibitors of ROR gamma transcriptional activity; Nuclear receptor ROR-gamma (Mus musculus), P51450; Drosophila S2 Gal4-RORgamma UAS-luciferase reporter, 20 h; Potency, µM (titrated, usually from 53.6 µM), inactives show at the top dose activity change, negative = inhibition, hits mostly inhibitors; hit rate 5.4% among 310,000; AID 2551, 2010; also: potency is read from the fitted curve at half-maximal effect; nearly all actives have a fitted effect of over 60% in size
Target sequence (P51450 whole entry, looked up, the tested form may be a part): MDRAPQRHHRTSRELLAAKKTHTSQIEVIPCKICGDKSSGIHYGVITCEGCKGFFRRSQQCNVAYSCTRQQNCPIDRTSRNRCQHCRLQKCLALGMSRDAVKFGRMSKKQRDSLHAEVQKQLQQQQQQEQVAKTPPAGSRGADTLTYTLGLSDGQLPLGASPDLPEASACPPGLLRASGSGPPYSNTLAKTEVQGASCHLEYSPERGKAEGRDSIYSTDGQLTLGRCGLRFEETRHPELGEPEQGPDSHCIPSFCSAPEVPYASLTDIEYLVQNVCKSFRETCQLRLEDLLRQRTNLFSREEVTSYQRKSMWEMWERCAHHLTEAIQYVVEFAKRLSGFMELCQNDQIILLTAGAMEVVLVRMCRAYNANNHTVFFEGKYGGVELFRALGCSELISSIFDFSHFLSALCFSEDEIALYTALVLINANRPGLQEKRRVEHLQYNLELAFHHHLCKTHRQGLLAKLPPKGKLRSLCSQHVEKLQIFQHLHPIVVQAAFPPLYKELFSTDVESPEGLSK
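In this cell-based reporter format, copper sulfate (700 uM final) drives Gal4–ROR gamma fusion expression from a metallothionein promoter in Drosophila Schneider cells; compounds preincubated 1 hr, reporter read after 20 hr at ambient temperature.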
TSHR antagonist – Antagonists of the Thyroid Stimulating Hormone Receptor: HTS campaign; AID 504810, 2011; TSHR-expressing cells, TSH-stimulated cAMP HTRF, 2 h; stronger effect = lower value; activity change, negative = inhibition, % at 11.5 µM; hit rate 0.2% among 330,000;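 active = activity change below a set negative limit, meaning inhibition stronger than a set level, cut at about -70% in these data; inconclusive = activity change between two set negative limits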
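TSHR-expressing cells were treated with compounds, then stimulated with TSH at EC80 (4nM final) for 2 hours at 37 deg C. Cellular cAMP was measured by HTRF competition between lysate cAMP and cAMP-d2 for a cryptate-labelled anti-cAMP antibody.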
B2AR arrestin – qHTS assay of beta-arrestin-biased ligands of beta2-adrenergic receptor; Beta-2 adrenergic receptor (Homo sapiens), P07550; hit rate 0.02% among 330,000; Potency, µM (doses to about 46.1 µM), for inactives: at the highest dose activation, most hits filed as activators; beta-arrestin recruitment to beta2AR, cell-based reporter;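 also: potency is read from the fitted curve at half-maximal effect; 0% = DMSO controls and full agonism = EC100 isoproterenol or metaproterenol; nearly all actives have a fitted effect of over 65% in size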
Gal4-VP16 FLuc – VP16 counterscreen qHTS for inhibitors of ROR gamma transcriptional activity | Drosophila S2 Gal4-VP16 UAS-luciferase, luminescence, 20 h | Potency, µM (doses to about 53.6 µM), inactives show top-dose activity, negative = inhibition, most hits filed as inhibitors | hit rate 3.5% among 310,000;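 also: Gal4-VP16 expression switched on by copper sulfate through the metallothionein promoter; potency is read from the fitted curve at half-maximal effect; nearly all actives have a fitted effect of over 50% in size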
The depositor's hits bear a star; [ ] = another dose, or the depositor's remark. Unless noted, calls follow the shape of the dose curve; as a rule, active = well fitted curve in the direction sought with a large enough effect; inconclusive = small, poorly fitted or top-dose-only effect, or another doubt; inactive = no such curve, though single readings can be large; an effect the other way counts as inactive or inconclusive. Unless noted, % is scaled to controls: 0 for no effect and ±100 for the full control effect.

Results for NC(=S)C(c1ccccc1)c1ncc(C(F)(F)F)cc1Cl (stereo not given) ?
ELG1 DNA repair: 11%; RORg inh: 6.3µM*; TSHR antagonist: -1; B2AR arrestin: 0%; Gal4-VP16 FLuc: inconclusive

Results for CCc1ccc(CNC(=O)c2cc3c(C)nc4ccccc4c3o2)cc1 ?
ELG1 DNA repair: 15µM*; RORg inh: 27%; TSHR antagonist: -24; B2AR arrestin: 0%; Gal4-VP16 FLuc: 18µM*

What do the screens show for `N/C(Cc1ccc([N+](=O)[O-])cc1)=N\OC(=O)c1ccccc1Br`?
ELG1 DNA repair: -10%; RORg inh: inconclusive; TSHR antagonist: -7; B2AR arrestin: 0%; Gal4-VP16 FLuc: 11µM*

What do the screens show for `Cn1c(=O)c(-c2cccs2)nc2cnc(N3CCOCC3)nc21`?
RORg inh: 1%; Gal4-VP16 FLuc: -7%

Results for COC1CCN(Cc2cn(Cc3ccccc3)nc2-c2cc3ccccc3o2)CC1 ?
ELG1 DNA repair: 21µM*; RORg inh: -2%; TSHR antagonist: -3; B2AR arrestin: -1%; Gal4-VP16 FLuc: -13%

What do the screens show for `Cc1ccc(C(C)C)c(OCC(O)CNC2CCCC2)c1` (stereo not given)?
ELG1 DNA repair: -7%; RORg inh: inconclusive; TSHR antagonist: 12; B2AR arrestin: 0%; Gal4-VP16 FLuc: -6%

Results for Cc1cc2[nH]c(=S)[nH]c2cc1C ?
ELG1 DNA repair: inconclusive; RORg inh: inconclusive; TSHR antagonist: 19; B2AR arrestin: -1%; Gal4-VP16 FLuc: 2%

Results for CC(C)Cn1nnnc1S(=O)(=O)Cc1cccc(C#N)c1 ?
RORg inh: -23%; Gal4-VP16 FLuc: 5%

What do the screens show for `CN(Cc1ccco1)c1ncnc2ccc(-c3ccccc3C(F)(F)F)cc12`?
RORg inh: 40%; Gal4-VP16 FLuc: -10%

Results for CN1c2ccccc2C(C)(C)[C@]12C=Cc1cc(O)ccc1O2 ?
ELG1 DNA repair: -8%; RORg inh: -130%; TSHR antagonist: -16; B2AR arrestin: 0%; Gal4-VP16 FLuc: 16µM*

How did O=C(N/N=C/c1ccccn1)c1cc(-c2ccc(Br)s2)[nH]n1 do in these assays?
ELG1 DNA repair: -9%; RORg inh: 18µM*; TSHR antagonist: -2; B2AR arrestin: 0%; Gal4-VP16 FLuc: -28%

Results for COc1ccc(NC(=O)COC(=O)c2ccc(S(=O)(=O)N(C)c3ccccc3OC)cc2)c(OC)c1 ?
ELG1 DNA repair: inconclusive; RORg inh: 4%; TSHR antagonist: 5; B2AR arrestin: 0%; Gal4-VP16 FLuc: -18%
